Data as given in PubChem BioAssay (NCI).
Compounds without any hit were thinned out: in the full panel of roughly 83,000, 20% have a hit.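 Step 1: grow cells in 96-well plates. Step 2: add test compound at a single concentration. Step 3: incubate 48 h. Step 4: record percent growth.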 Activity calls are given as the source filed them. The calls were made as follows: active = growth percent below 10; inactive = the rest.

Assays:
Assay in all cases: NCI-60 one-dose screen, 48 h (100 = growth as untreated, 0 = no growth, -100 = all killed)
Conditions in all cases: 10 µM unless noted
DU-145 prostate = test system: DU-145 prostate
K-562 leukemia = test system: K-562 leukemia
MALME-3M melanoma = test system: MALME-3M melanoma
MDA-MB-231 breast = test system: MDA-MB-231 breast
SF-268 CNS = test system: SF-268 CNS
SF-295 CNS = test system: SF-295 CNS
SF-539 CNS = test system: SF-539 CNS
UACC-257 melanoma = test system: UACC-257 melanoma
M14 melanoma = test system: M14 melanoma
RXF 393 renal = test system: RXF 393 renal

Measured: growth

O=C1/C(=C/c2ccccc2O)C(=S)SN1Cc1ccco1
inactive: DU-145 prostate 103% | K-562 leukemia 46.4% | MALME-3M melanoma 106% | MDA-MB-231 breast 108% | SF-268 CNS 105% | SF-295 CNS 94.3% | SF-539 CNS 97.4% | UACC-257 melanoma 99.1% | M14 melanoma 99.8%

CCCCCCCSc1ncnc2[nH]ncc12
inactive: DU-145 prostate 89.5% | K-562 leukemia 88.8% | MALME-3M melanoma 120% | MDA-MB-231 breast 84.4% | RXF 393 renal 61.2% | SF-268 CNS 82.3% | SF-539 CNS 87.5% | UACC-257 melanoma 104% | M14 melanoma 109%

O=C(NC1CCS(=O)(=O)C1)c1ccc(C(=O)c2ccccc2)cc1 (configuration not stated)
inactive: DU-145 prostate 128% | K-562 leukemia 108% | MALME-3M melanoma 108% | MDA-MB-231 breast 124% | SF-268 CNS 118% | SF-295 CNS 99.6% | SF-539 CNS 103% | UACC-257 melanoma 82.7% | M14 melanoma 98.6%

Cc1nn2c(/C=C3/C(=O)Nc4cc(Cl)ccc43)c(-c3ccccc3)nc2s1
inactive: DU-145 prostate 33.4% | K-562 leukemia 23.5% | SF-268 CNS 50.1% | M14 melanoma 22.2%
active: MALME-3M melanoma -64.6% | MDA-MB-231 breast 8.57% | RXF 393 renal -18% | SF-539 CNS -41.4% | UACC-257 melanoma -29%

FCc1ncc(-c2ccc(C(F)(F)F)cc2)c(NC2CCCCCC2)n1
active: DU-145 prostate -27.6% [100 µM] | K-562 leukemia -2.97% [100 µM] | MALME-3M melanoma -16.9% [100 µM] | MDA-MB-231 breast 0% [100 µM] | RXF 393 renal 1.22% [100 µM] | SF-268 CNS -0.671% [100 µM] | SF-295 CNS -40.9% [100 µM] | UACC-257 melanoma -6.1% [100 µM] | M14 melanoma 2.44% [100 µM]

CNc1nc(NC2CCCC2)nc(Sc2ccc(OC)cc2)n1
inactive: DU-145 prostate 26.5% [100 µM] | RXF 393 renal 32% [100 µM] | SF-268 CNS 25.7% [100 µM] | SF-539 CNS 49.2% [100 µM] | UACC-257 melanoma 31.4% [100 µM] | M14 melanoma 16.7% [100 µM]
active: K-562 leukemia 9.58% [100 µM] | MALME-3M melanoma -11.9% [100 µM] | MDA-MB-231 breast -30.9% [100 µM]

COc1ccc2cc(-c3nc4ccccc4[nH]3)c(=O)oc2c1
inactive: DU-145 prostate 114% | K-562 leukemia 96.8% | MALME-3M melanoma 103% | MDA-MB-231 breast 104% | SF-268 CNS 110% | SF-295 CNS 105% | SF-539 CNS 98.8% | UACC-257 melanoma 45.9% | M14 melanoma 93.7%

CCCCCc1c(C)[nH]c(/C=C2\N=C(c3ccc[nH]3)C=C2OCc2ccccc2)c1C
active: DU-145 prostate -100% [100 µM] | K-562 leukemia -26.2% [100 µM] | MALME-3M melanoma -86.9% [100 µM] | MDA-MB-231 breast -86.4% [100 µM] | RXF 393 renal -48.8% [100 µM] | SF-268 CNS -70.9% [100 µM] | SF-539 CNS -69.8% [100 µM] | UACC-257 melanoma -87.7% [100 µM] | M14 melanoma -81.4% [100 µM]

CCCn1c(N)c(C(=O)CNc2ccc(I)cc2)c(=O)[nH]c1=O
inactive: DU-145 prostate 57.3% | K-562 leukemia 43.5% | MALME-3M melanoma 80.7% | MDA-MB-231 breast 67.5% | SF-268 CNS 46.1% | SF-295 CNS 54.2% | SF-539 CNS 57.5% | UACC-257 melanoma 72.1% | M14 melanoma 56.2%

Nc1nc2c(nnn2Cc2ccc(Cl)c(Cl)c2)c(=O)[nH]1
inactive: DU-145 prostate 116% | K-562 leukemia 83.3% | MALME-3M melanoma 107% | MDA-MB-231 breast 94.5% | RXF 393 renal 107% | SF-268 CNS 96.6% | SF-539 CNS 98.3% | UACC-257 melanoma 98.9% | M14 melanoma 103%

COC(=O)[C@H](Cc1cn(C)cn1)NC(=O)[C@@H](NC(=O)Nc1cc(C(F)(F)F)cc(C(F)(F)F)c1)C(C)C
active: DU-145 prostate -97.1% [100 µM] | K-562 leukemia -53.5% [100 µM] | MALME-3M melanoma -90.5% [100 µM] | MDA-MB-231 breast -90.2% [100 µM] | RXF 393 renal -83.3% [100 µM] | SF-268 CNS -89.4% [100 µM] | SF-295 CNS -91% [100 µM] | UACC-257 melanoma -95.9% [100 µM] | M14 melanoma -92.8% [100 µM]

COc1ccc(CC(=O)Nc2nn3c(-c4cc(C(F)(F)F)cc(C(F)(F)F)c4)nnc3s2)cc1
inactive: DU-145 prostate 86% | K-562 leukemia 62.4% | MALME-3M melanoma 80.9% | MDA-MB-231 breast 88% | SF-268 CNS 85.8% | SF-295 CNS 66.1% | SF-539 CNS 65.7% | UACC-257 melanoma 58.2% | M14 melanoma 97%

COc1ccc(NC(=O)c2ccccc2-c2ccccc2)c(C(N)=O)c1
inactive: DU-145 prostate 29.6% | K-562 leukemia 14.2% | MALME-3M melanoma 34.3% | MDA-MB-231 breast 54.1% | SF-268 CNS 49.5% | SF-295 CNS 17.4% | UACC-257 melanoma 49.7% | M14 melanoma 18.2%
active: SF-539 CNS -1.25%

COC(=O)[C@H](CCCCNC(=O)OCc1ccccc1)NC(=O)[C@@H](NC(=O)Nc1cc(C(F)(F)F)cc(C(F)(F)F)c1)C(C)C
active: DU-145 prostate -82.2% [100 µM] | K-562 leukemia -18.9% [100 µM] | MALME-3M melanoma -61.4% [100 µM] | MDA-MB-231 breast -87.8% [100 µM] | RXF 393 renal -90.8% [100 µM] | SF-268 CNS -85% [100 µM] | SF-295 CNS -65.5% [100 µM] | UACC-257 melanoma -78.5% [100 µM] | M14 melanoma -75.6% [100 µM]

COc1cccc(-c2nc3cc(NC(=O)c4ccc(Cl)c(C#N)c4)ccc3o2)c1
active: DU-145 prostate 8.18% | K-562 leukemia 8.47% | MALME-3M melanoma -56.5% | MDA-MB-231 breast 8.99% | SF-268 CNS -5.11% | SF-539 CNS -70.7% | UACC-257 melanoma 4.33% | M14 melanoma -82.7%
inactive: SF-295 CNS 25.3%

O=c1[nH]cc(Nc2cc(Cl)c3nonc3c2[N+](=O)[O-])c(=O)[nH]1
inactive: DU-145 prostate 111% | K-562 leukemia 108% | MALME-3M melanoma 109% | MDA-MB-231 breast 104% | SF-268 CNS 126% | SF-539 CNS 101% | UACC-257 melanoma 25.2% | M14 melanoma 99.7%
active: SF-295 CNS -37.1%

CC1CC=CCC1C1OCC(C)(C)CO1 (configuration not stated)
inactive: DU-145 prostate 108% | K-562 leukemia 102% | MALME-3M melanoma 109% | MDA-MB-231 breast 112% | RXF 393 renal 103% | SF-268 CNS 106% | SF-539 CNS 95.5% | UACC-257 melanoma 97% | M14 melanoma 101%

Fc1ccc(-c2nn3c(-c4cc(C(F)(F)F)cc(C(F)(F)F)c4)nnc3s2)cc1
inactive: DU-145 prostate 87.1% | K-562 leukemia 68.8% | MALME-3M melanoma 43.8% | MDA-MB-231 breast 39.5% | SF-268 CNS 37.3% | SF-295 CNS 38.4% | SF-539 CNS 39.7% | UACC-257 melanoma 76.7% | M14 melanoma 64.6%

CCCCCCCCCCNCCSS(=O)(=O)O
active: K-562 leukemia 6.77% | SF-268 CNS -35.9%
inactive: DU-145 prostate 73.3% | MALME-3M melanoma 106% | MDA-MB-231 breast 76.3% | RXF 393 renal 104% | SF-539 CNS 99.3% | UACC-257 melanoma 101% | M14 melanoma 34.3%

COc1cc2c(cc1OC)C(CC1(O)CCCCC1)N(S(=O)(=O)c1ccc(C)cc1)CC2 (configuration not stated)
inactive: DU-145 prostate 32.3% [100 µM] | K-562 leukemia 10.8% [100 µM] | MALME-3M melanoma 18.9% [100 µM] | MDA-MB-231 breast 40.8% [100 µM] | RXF 393 renal 48.9% [100 µM] | SF-268 CNS 26.3% [100 µM] | UACC-257 melanoma 22.4% [100 µM] | M14 melanoma 13% [100 µM]
active: SF-295 CNS 3.6% [100 µM]

COc1cc(-c2nnc(-c3nc(-c4cc(OC)c(OC)c(OC)c4)n4ccccc34)o2)ccc1N
inactive: DU-145 prostate 85.4% | K-562 leukemia 64.7% | MALME-3M melanoma 86.5% | MDA-MB-231 breast 84.4% | RXF 393 renal 84.4% | SF-268 CNS 83.6% | SF-539 CNS 98.8% | UACC-257 melanoma 93.2% | M14 melanoma 80.3%

Cc1ccc(C2=Nc3c(ccc4c(C)c(C)c(=O)oc34)OC2)cc1
inactive: DU-145 prostate 106% | K-562 leukemia 95.4% | MALME-3M melanoma 104% | MDA-MB-231 breast 105% | RXF 393 renal 109% | SF-268 CNS 108% | SF-295 CNS 94.3% | M14 melanoma 103%

CCCCCc1c(C)[nH]c(/C=C2\N=C(c3ccc[nH]3)C=C2Oc2ccc(Cl)cc2)c1C
active: DU-145 prostate 3.42% [100 µM] | K-562 leukemia 0.896% [100 µM] | MALME-3M melanoma -59.3% [100 µM] | MDA-MB-231 breast -38.7% [100 µM] | RXF 393 renal -2.91% [100 µM] | SF-268 CNS -72.6% [100 µM] | SF-295 CNS -72.9% [100 µM] | UACC-257 melanoma -25.4% [100 µM] | M14 melanoma -88.5% [100 µM]

COc1cccc(C=Nc2cc(C(C)C)c(O)cc2C)c1O
inactive: DU-145 prostate 114% | K-562 leukemia 107% | MALME-3M melanoma 106% | MDA-MB-231 breast 88.9% | RXF 393 renal 104% | SF-268 CNS 92.1% | SF-539 CNS 91.7% | UACC-257 melanoma 111% | M14 melanoma 106%

CCOc1cc(CCNS(=O)(=O)c2ccc(C)cc2)c(C(C)=O)cc1OCC
inactive: DU-145 prostate 76.1% [100 µM] | K-562 leukemia 41.3% [100 µM] | MALME-3M melanoma 98.3% [100 µM] | MDA-MB-231 breast 78.5% [100 µM] | RXF 393 renal 87% [100 µM] | SF-268 CNS 79.9% [100 µM] | SF-539 CNS 101% [100 µM] | UACC-257 melanoma 77.8% [100 µM] | M14 melanoma 79.9% [100 µM]

O=C1CSC(c2ccccc2Cl)N1c1nnc(Cn2nnc3ccccc32)o1 (configuration not stated)
inactive: DU-145 prostate 91.8% | K-562 leukemia 69.6% | MALME-3M melanoma 127% | MDA-MB-231 breast 77.1% | RXF 393 renal 90.1% | SF-268 CNS 84.2% | SF-539 CNS 89% | UACC-257 melanoma 94.7% | M14 melanoma 89.8%

O=C1NC(=O)/C(=C\c2ccco2)S1
inactive: DU-145 prostate 112% | K-562 leukemia 111% | MALME-3M melanoma 101% | MDA-MB-231 breast 89.5% | RXF 393 renal 106% | SF-268 CNS 99.4% | SF-539 CNS 103% | UACC-257 melanoma 108% | M14 melanoma 104%
